G9a inh = blocks human histone lysine methyltransferase G9a | G9a H3K9 monomethylation, AlphaScreen, 2 h | Potency, µM (series often up to 102 µM), for inactives: top-dose activity, negative = inhibition, actives largely listed as inhibitors | actives 8.8% (n = 350,000) | AID 504332; note: % is set by controls: 0 for no effect and ±100 for the full control effect; nearly all actives have a fitted effect of over 75% in size
Target sequence (Q96KQ7 913-1193 limits assumed): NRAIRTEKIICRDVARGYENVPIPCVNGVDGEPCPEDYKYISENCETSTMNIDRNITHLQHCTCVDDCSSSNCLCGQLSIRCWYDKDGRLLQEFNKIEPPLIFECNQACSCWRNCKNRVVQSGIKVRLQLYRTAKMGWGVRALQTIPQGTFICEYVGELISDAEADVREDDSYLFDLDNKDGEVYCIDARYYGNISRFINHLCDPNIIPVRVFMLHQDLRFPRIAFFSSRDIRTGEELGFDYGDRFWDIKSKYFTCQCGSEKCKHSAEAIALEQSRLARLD
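AlphaScreen read-out: biotin-H3K9 peptide (500 nM) methylation by 20 nM enzyme with 20 uM SAM, 2 h at room temperature after 15 min compound preincubation; anti-monomethyl H3K9 antibody plus donor/acceptor beads, 10 min dark.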
JMJD2A Tudor inh = inhibitors of human JMJD2A Tudor domain; actives 4.4% (n = 390,000); Potency, µM (series often up to 114 µM), without a hit: at the highest dose activity change, negative = inhibition, actives largely listed as inhibitors; O75164; AID 504339; AlphaScreen JMJD2A-Tudor / H3K4me3 peptide binding; note: % is set by controls: 0 for no effect and ±100 for the full control effect; nearly all actives have a fitted effect of over 50% in size
HP1b binding inh = blocks HP1-beta chromodomain binding to methylated histone tails; P83916; AlphaScreen HP1-beta / biotin-H3K9me3 peptide binding; Potency, µM (highest dose often 114 µM), for inactives: at the top dose activity change, negative = inhibition, hits mostly inhibitors; actives 0.56% (n = 390,000); AID 540317; note: nearly all actives have a fitted effect of over 70% in size
Target sequence (P83916 whole entry, looked up): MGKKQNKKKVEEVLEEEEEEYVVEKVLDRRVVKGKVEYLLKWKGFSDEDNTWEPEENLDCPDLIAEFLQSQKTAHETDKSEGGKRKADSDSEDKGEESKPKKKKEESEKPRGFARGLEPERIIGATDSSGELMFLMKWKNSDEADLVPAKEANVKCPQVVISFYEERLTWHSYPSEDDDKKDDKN
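AlphaScreen: HP1-beta (50 nM) preformed 30 min with biotin-H3(1-18)K9me3 peptide (50 nM) in PBS pH 7.4, 0.01% Tween-20. Compound added for 30 min at RT, then streptavidin donor/nickel chelate acceptor beads (10 ug/mL) for 30 min.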
Sfp inh = inhibitors of Bacillus subtilis Sfp phosphopantetheinyl transferase; Potency, µM, without a hit: largest response in the series, negative = inhibition, most hits filed as inhibitors; Biochemical Sfp PPTase activity, qHTS; actives 3.5% (n = 310,000); AID 1490; Q9F4F7;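 note: the enzyme is Sfp with the accession as filed and its product quenches rhodamine fluorescence; 0% = enzyme reaction without inhibitor and -100% = no enzyme wells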
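Compounds were incubated with enzyme (final 15 nM) for 15 min at room temperature before substrate addition started the reaction. Fluorescence at 525 nm excitation, 598 nm emission was recorded immediately and after 30 minutes.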
BAZ2B inh = BAZ2B (human) inhibition; Q9UIF8; AlphaScreen BAZ2B-H3K14Ac peptide displacement; Potency, µM (top dose mostly 114 µM), inactives show at the top dose activity change, negative = inhibition, hits mostly inhibitors; actives 4.4% (n = 360,000); note: % is set by controls: 0 for no effect and ±100 for the full control effect; nearly all actives have a fitted effect of over 60% in size
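Compounds, titrated to a top concentration of 110 uM, were incubated 30 min at room temperature with preformed BAZ2B/acetyl-K14 H3 peptide complex (50 nM each). Proximity signal was measured by AlphaScreen after 20 min with beads.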
The depositor's hits bear a star; ? = inconclusive; nt = not tested or not shown; ! = a repeat was not active; [ ] = remark or other dose. In the library only some 12% were active in any assay of this set; here they are far more common. Calls come from the whole dose curve; as a rule, active = well fitted curve in the direction sought with a large enough effect; inconclusive = small, poorly fitted or top-dose-only effect, or another doubt; inactive = no such curve, though single readings can be large; an effect the other way counts as inactive or inconclusive. Potency is the fitted concentration of half-maximal effect.

SMILES | G9a inh | JMJD2A Tudor inh | HP1b binding inh | Sfp inh | BAZ2B inh
COc1ccc(/C=N/Nc2ncc(Br)cn2)c(OC)c1 | 31.8%[12.7 µM] | 50.1µM* | 24.3% | ? | 18.7%
Cc1c(C(=O)N(C)C)c2ccc(Cl)cc2n1O | 3.16µM* | -9.4% | 12.8% | 7.2% | 4.1%
Cc1cccc(-c2sc(Nc3ccccc3)n[n+]2-c2ccc(F)cc2)c1 | 35.5µM* | -31.7% | 30.4% | 15.8% | -1.3%
CCOC(=O)N1CCC(c2cc(=O)n3[nH]cc(C(=O)OC)c3n2)CC1 | 17.3%[59 µM] | -24.8% | 17.1% | 11.7% | 5.0%
O=C(CCCOc1ccccc1)N1CCCCC1 | -6.3% | -15.7%[57.1 µM] | 19.2% | -2.0% | 3.7%
COC(=O)C1=C(O)/C(=C\c2cc(C)n(-c3ccccc3C)c2C)N=C1C | 20µM* | -29.3% | 2.8% | 44.7µM* | 79.4µM*
O=C(N/N=C/c1ccc(O)c(O)c1)c1cccc(S(=O)(=O)N2CCCC2)c1 | 39.8µM* | 7.94µM* | -23.4% | nt | -37.8%
CCc1ccc(/C=C2/SC(=S)N(CCC(=O)Nc3cccc(C(=O)O)c3)C2=O)cc1 | nt | 50.1µM* | -4.3% | -9.2% | 35.5µM*
Cc1cccc(CNCc2ccccc2)c1 | ? | -5.3%[57.1 µM] | 66.1% | 12.8% | 2.1%
O=C(CN1C(=O)CCC1=O)Nc1nc2c(F)cc(F)cc2s1 | nt | -5.6% | 42.4% | nt | nt
COc1ccc(Cc2nn3c(-c4ccccc4Br)nnc3s2)cc1 | 5.8%[12.7 µM] | -29.7% | 19.3% | -25.9% | -14.4%
COc1cc(C)c(NC(=O)COc2ccc3c(c2)OCO3)cc1C | 1.1% | -11.6% | 14.5% | 10.6% | -1.8%
O=C(CCN1C(=O)/C(=C\c2ccco2)SC1=S)Nc1ccc(C(=O)O)c(O)c1 | ? | 56.2µM* | ? | 44.7µM* | 35.5µM*
Nc1c(N2CCCC2)cc(Cl)c2nonc12 | 4.47µM* | ? | -45.0% | -22.4% | -23.0%
COc1ccc(CCNCC(=O)Nc2ccc(C(=O)N3CCCCC3)cc2)cc1 | 8.91µM* | 1.41µM* | ? | ? | 39.8µM*
CCN1C(=O)/C(=C\c2ccncc2)SC1=Nc1ccc(C)c(C)c1 | ? | 50.1µM* | ? | -40.1% | 31.6µM*
O=C(O)c1ccc2c(c1)C(=O)N([C@@H](C(=O)O)C(c1ccccc1)c1ccccc1)C2=O | -22.9%[12.7 µM] | -26.9% | nt | 15.3% | -11.2%
COc1ccc(-c2nn3c(-c4ccccc4)nnc3s2)cc1 | ? | -22.2% | -1.2% | ? | ?
CC(=C\c1ccccc1)/C=C1/SC(=S)N(C(C(=O)O)C(C)C)C1=O (stereo not drawn) | 35.5µM* | ? | ? | -6.5% | 70.8µM*
O=C(NCc1ccco1)C1CCN(C(=O)c2cc3sccc3n2Cc2ccc(F)cc2)CC1 | ? | ? | 4.0% | ? | ?
Cc1nc(NS(=O)(=O)c2cccs2)c2c3c(sc2n1)CCC3 | 79.4µM* | -5.3%[57.1 µM] | 56.0% | -5.3% | ?
O=C(O)C1CCCN1S(=O)(=O)c1cccc(S(=O)(=O)N2CCCC2C(=O)O)c1 (stereo not drawn) | 3.16µM* | -13.1% | 65.1% | 21.7% | -7.5%
CCN(Cc1ccccc1)C(=O)Cn1c(=O)cc(C)c2c(C)nn(-c3cccc(F)c3)c21 | 19.3%[59 µM] | -5.0% | 23.4% | nt | -0.3%
CCc1noc(C)c1C(=O)NNC(=O)c1cc(OC)c(OC)c(OC)c1 | 6.31µM* | 1.3% | 29.2% | nt | 2.7%
O=C(NCc1cccs1)c1ccc(S(=O)(=O)N2CCCCC2)cc1 | 2.7% | ? | -19.7% | 4.4% | -10.5%
SMILES | G9a inh | JMJD2A Tudor inh | HP1b binding inh | Sfp inh | BAZ2B inh
COc1cc(/C=C2/SC(=S)N(CC3CCCO3)C2=O)ccc1O (stereo not drawn) | 28.2µM* | ? | 44.7µM* | ? | 44.7µM*
C[C@H](NC(=O)c1ccco1)C(=O)Nc1nnc(SCc2ccccc2)s1 | nt | 0.0% | 25.6% | nt | nt
COc1ccc(CCNC(=O)C(=O)Nc2ccc(C)c(C)c2)cc1 | -4.0%[59 µM] | -10.1% | 21.9% | nt | 1.8%
CC1=C(C(=O)NCc2ccccc2)C(c2ccc(C)o2)n2ncnc2N1 (stereo not drawn) | ? | -15.3% | 27.6% | 16.5% | -5.1%
CC(Oc1ccc(Cl)cc1Cl)C(=O)NNC(=O)C(=O)N1CCCCC1 (stereo not drawn) | -6.0% | -14.3% | 32.1% | 9.4% | 6.4%
Cc1nn(-c2ccc(N3CCCC3)nn2)c(C)c1CCC(=O)NCc1ccccc1 | 3.7%[59 µM] | -10.3% | 51.2% | nt | -20.9%
CCc1nn(CC(=O)NC(C)CCc2ccccc2)c(=O)c2cc3cc(F)ccc3n12 (stereo not drawn) | 50.1µM*! | -12.4% | -1.0% | 1.9% | ?
O=C(COc1ccccc1)Nc1c(C(=O)N2CCN(c3ccc(F)cc3)CC2)oc2ccccc12 | ? | -12.3% | 20.7% | nt | -0.6%[57.1 µM]
CC(=C\c1ccccc1)/C=C1/SC(=S)N(CCCC(=O)O)C1=O | 39.8µM* | -35.2% | -11.3% | -14.7% | ?
COc1ccc(C(=O)Sc2nncc3ccccc23)cc1 | 22.4µM* | ? | 10.8% | 50.1µM* | 70.8µM*
CCNc1nc(C(=O)O)nc(N2CCOCC2)n1 | 3.98µM* | 0.794µM* | 3.7% | 79.4µM* | 8.91µM*
Cc1cccc2sc(N(CCN(C)C)C(=O)c3cc(Cl)sc3Cl)nc12 | 44.7µM* | ? | -13.1% | -24.2% | ?
O=C(O)c1cccc(S(=O)(=O)Nc2ccc3oc(=O)sc3c2)c1 | ? | -20.6% | 46.4% | 11.2µM* | -10.6%
S=C(NC1CC1)N1CCCc2ccccc21 | -5.1%[0.501 µM] | -14.2% | 19.1% | 0.4% | -13.9%
O=C(Nc1cccc(Cl)c1)c1cccc(N2C(=O)C3CC=CCC3C2=O)c1 (stereo not drawn) | 79.4µM* | -25.9% | ? | -7.4% | ?
CC(C)CNC(=O)CC(=O)N/N=C/c1cccs1 | -6.8%[59 µM] | 4.1% | 30.2% | -3.7% | 4.4%
Cc1[nH]c(-c2ccc3c(c2)OCO3)nc1C(=O)O | 10µM* | 22.4µM* | 10.4% | 56.2µM* | 50.1µM*
NC(=O)c1sc2nc(-c3cccnc3)ccc2c1N | 10µM* | -16.9% | 35.1% | ? | -28.3%
CCN1C(=NCCOC)N[C@@H](c2ccccc2)[C@H](C(=O)OC)[C@H]1C | -10.8%[12.7 µM] | -17.2% | 15.9% | 3.5% | 50.1µM*
O=C(Nc1ccc(NC(=O)c2cc([N+](=O)[O-])ccc2N2CCOCC2)cc1)c1cccs1 | 28.2µM* | -22.2% | 18.9% | -2.4% | -26.6%
O=C(O[C@@H]1Cc2c(O)cc(O)cc2OC1c1ccc(O)c(O)c1)c1cc(O)c(O)c(O)c1 (stereo partly drawn) | nt | nt | nt | 50.1µM* | nt
CCOC(=O)C1=C(C)NC2=C(C1c1ccc([N+](=O)[O-])cc1)S(=O)(=O)c1ccccc12 (stereo not drawn) | ? | ? | -21.2% | ? | -30.1%
COc1ccc(CN2CCNC(=O)C2CC(=O)NCc2cc(C)n(C)n2)c(F)c1 (stereo not drawn) | 25.1µM* | -8.3% | 45.2% | -2.5% | 0.9%

From PubChem
